Screening data as filed in PubChem.
KDM5B inh – KDM5B demethylase inhibition | Q9UGL1 | KDM5B demethylase, FDH-coupled NADH fluorescence (FDH is formaldehyde dehydrogenase) | Potency, µM (top dose mostly 57.7 µM), hits mostly inhibitors | 2.6% of 220,000 active | AID 1347165; further: nearly all actives have a fitted effect of over 70% in size
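qHTS format, multiple compound concentrations. Buffer 50 mM HEPES pH 7.5/0.01% Tween-20; 200 nM KDM5BΔAP final; 10 min compound preincubation; substrate-mix levels 12.5 µM peptide, 25 µM α-KG, 0.25 mM NAD⁺; 30 min RT; ΔRFU.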
HEK293 viab – reduces viability of HEK-293 SNCA reporter cells | HEK-293-SNCA-luc viability, GF-AFC fluorescence, 24 h | Potency, µM (doses to about 57.1 µM), usual class: cytotoxic | 0.12% of 150,000 active | AID 1671193; further: nearly all actives have a fitted effect of over 30% in size
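HEK-293-SNCA-luc cells (1500/well) plated 24 h, then exposed 24 h to a dilution series; GF-AFC added 30 min at 37C, fluorescence 405/540 nm; normalised to medium-only and DMSO wells, Hill fit.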
SNCA expr inh – SNCA gene expression inhibition; HEK-293 SNCA-luciferase knock-in, luminescence, 24 h; Potency, µM (series often up to 57.2 µM), usual class: inhibitors; 0.17% of 140,000 active; further: nearly all actives have a fitted effect of over 45% in size
IP6K1 inhibitor – blocks human inositol hexakisphosphate kinase 1; Q92551; IP6K1 kinase, ADP-Glo luminescence, 2 h; hits give low values; activity change, % (series mostly up to about 58 µM); 0.81% of 140,000 active; AID 1645851; in the data active means activity change below about -25%
Target sequence (Q92551 whole entry, looked up): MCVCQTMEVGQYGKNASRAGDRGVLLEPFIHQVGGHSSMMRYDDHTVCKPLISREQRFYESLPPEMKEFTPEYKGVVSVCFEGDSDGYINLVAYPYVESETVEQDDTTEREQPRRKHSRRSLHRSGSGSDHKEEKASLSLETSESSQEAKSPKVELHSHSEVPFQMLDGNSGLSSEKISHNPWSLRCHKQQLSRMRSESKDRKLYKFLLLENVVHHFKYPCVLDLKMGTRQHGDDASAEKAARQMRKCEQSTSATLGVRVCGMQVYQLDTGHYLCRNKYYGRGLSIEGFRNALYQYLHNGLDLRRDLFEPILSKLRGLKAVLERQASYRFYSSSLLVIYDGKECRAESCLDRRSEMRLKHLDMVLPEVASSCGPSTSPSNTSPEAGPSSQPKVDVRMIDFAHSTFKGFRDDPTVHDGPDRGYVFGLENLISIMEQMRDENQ
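ADP-Glo luminescence measures ADP made by human IP6K1 during a 2 h RT reaction with ATP/IP6 (mix at 1.3 mM/130 uM); top library doses 57.5 and 19.1 uM final.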
Each line names hits and unclear results; the compound was inactive in the other large screens; ! = not active in a repeat. An excerpt weighted towards active compounds, which were near 2.9% of everything screened. Unless noted, the call rests on the fitted dose curve; in most records, active means well fitted curve in the direction sought with a large enough effect; inconclusive means small, poorly fitted or top-dose-only effect, or another doubt; inactive means no such curve, though single readings can be large; an effect the other way counts as inactive or inconclusive.

CN(C)c1cccc(NC(=O)c2ccc3c(c2)NC(C)(COc2cccnc2)CO3)c1 (stereo not drawn)	KDM5B inh inconclusive
CN(C)S(=O)(=O)c1cccc(NC(=O)CSc2cccc3cccc(Cl)c23)c1	none (no result: HEK293 viab, SNCA expr inh, IP6K1 inhibitor)
CN(C)C(=S)Cc1ccccc1	none (no result: HEK293 viab, SNCA expr inh, IP6K1 inhibitor)
Cc1cn2nc(C(=O)NCc3ccc4c(c3)OCO4)cc2c(N2CCCC2)n1	KDM5B inh 25µM
C1=C(c2nc(-c3cncnc3)cc3c2ccn3Cc2cccnc2)CCOC1	KDM5B inh inconclusive
C=CCNC(=O)CCc1c(C)nn(-c2ccccc2C)c1Oc1cccc(F)c1	none
CCc1noc(-c2cccn3c(CNC(=O)c4cc(C)ccc4C)nnc23)n1	KDM5B inh 10µM
CC(C)c1ccc(-c2nc(C(N)=O)c3c(n2)n(-c2ccc4c(c2)OCO4)c(=O)n3C)cc1	none
O=C1N(C2CCOCC2)CCCC12CCN(c1ccc(Cl)cn1)C2 (stereo not drawn)	KDM5B inh 28µM
Cc1cc(C)c2c(C(=O)N3CCN(C)C4(CCN(C)CC4)C3)cc(C)nc2c1	KDM5B inh 25µM
O=c1oc(-c2ccc(F)cc2)nn1CC(O)COc1ccc(Br)cc1 (stereo not drawn)	none (no result: HEK293 viab, SNCA expr inh, IP6K1 inhibitor)
CN(C)c1ccc(-c2nc(C3CC(=O)N(c4ccc(F)cc4)C3)no2)cc1 (stereo not drawn)	KDM5B inh 32µM
O=C(Cn1cnc(S(=O)(=O)N2CCOCC2)c1)Nc1ccc(F)cc1F	none (no result: HEK293 viab, SNCA expr inh, IP6K1 inhibitor)
CCCc1noc(-c2ccn3c(CNC(=O)c4ccc5ccccc5n4)nnc3c2)n1	KDM5B inh 12.6µM
Cc1nc2ncccn2c1C(=O)N1CCC(c2nccn2CC(N)=O)CC1	KDM5B inh 28µM
O=[S+]([O-])(c1cccc(C(F)(F)F)c1)N1CCC2(CCN(Cc3cccs3)c3ccccc3O2)CC1	KDM5B inh 11µM
Cc1ccc(CN2CCC(Oc3ccc4ncccc4c3)(C(=O)O)CC2)o1	KDM5B inh inconclusive
COCc1cc(=O)n(CC(=O)Nc2cccc(Br)c2)c(N2CCOCC2)n1	KDM5B inh 28µM
COc1ccccc1N1CCN(S(=O)(=O)c2ccc(F)c(C(=O)Nc3ccc(Cl)cc3C(F)(F)F)c2)CC1	IP6K1 inhibitor -34
O=C(NCc1ccc2c(c1)OCCO2)N1CCN(S(=O)(=O)c2cccc(Cl)c2Cl)CC1	none (no result: HEK293 viab, SNCA expr inh, IP6K1 inhibitor)
Cc1ccccc1-c1cccc(CCOc2cnc3c(ccn3CC(=O)O)c2)c1	KDM5B inh 40µM
Cc1nn(-c2ccccc2)c2c1C(C(C)C)N(C1CCCN(C(=O)c3ccccc3Cl)C1)C2=O (stereo not drawn)	none (no result: KDM5B inh, HEK293 viab, SNCA expr inh)
CCC(Oc1ccccc1F)C(=O)N1CCC(c2nc3ccccc3o2)CC1 (stereo not drawn)	none (no result: HEK293 viab, SNCA expr inh, IP6K1 inhibitor)
CCOC(=O)C1(Cc2ccc(F)cc2F)CCCN(C(=O)c2c(C)nc3ncccn23)C1 (stereo not drawn)	KDM5B inh 32µM
CC(C)Cc1nc2nccc(-c3ccc(F)cc3)n2n1	KDM5B inh inconclusive
COCC(=O)N[C@H]1C[C@H]2C(=O)Nc3ccc(-c4cccs4)cc3C(=O)N2C1	KDM5B inh 35µM
CN(C)Cc1cccc(-c2cc3c(ccn3Cc3cccnc3)c(C3=CCOCC3)n2)c1	KDM5B inh 40µM
Cc1ccc(C(=O)NCc2nnc3c(-c4nc(C(C)C)no4)cccn23)cc1	KDM5B inh inconclusive
Cc1ccc(Cl)cc1-n1nc(-c2c(C)nc3scc(CC(=O)N4CCOCC4)n3c2=O)cc1C	KDM5B inh 28µM
CS(=O)(=O)N(Cc1ccccn1)C1CN(C(=O)CCc2c[nH]c3ccccc23)C1	none (no result: KDM5B inh)
CCCn1nc(S(=O)(=O)N2CCCCC2)c(C(=O)OCC)c1C	none (no result: HEK293 viab, SNCA expr inh, IP6K1 inhibitor)
COc1cncc(N2CC3(COCC(=O)N(Cc4cccc(OC(F)(F)F)c4)C3)C2)c1	KDM5B inh 28µM
COc1cccc(-c2c(C(=O)NCCN3CCOCC3)nc3sccn23)c1	none (no result: KDM5B inh)
CCS(=O)(=O)c1ccc2oc([C@H]3CCN(C(C)C)C3)nc2c1	KDM5B inh 40µM
Cc1nn(C)c(C)c1C(=O)N1CC(n2cc(COc3ccc(F)cc3)nn2)C1	none (no result: KDM5B inh)
CC(C)c1noc(-c2cccn3c(CNC(=O)c4ccccc4Cl)nnc23)n1	KDM5B inh 10µM
O=C(NCCc1ccc(Cl)cc1)c1cc(Br)cn2ccnc12	KDM5B inh 32µM!
CC1CCCCC1NC(=O)c1ccc2ccccc2n1 (stereo not drawn)	none (no result: HEK293 viab, SNCA expr inh, IP6K1 inhibitor)
Cc1noc(-c2ccn3c(CNC(=O)c4ccc(C)c(F)c4)nnc3c2)n1	KDM5B inh 3.5µM
CC(=O)OCC1=C(C(=O)O)N2C(=O)[C@@H](NC(=O)CSc3ccncc3)[C@H]2SC1	IP6K1 inhibitor -42 (no result: KDM5B inh)
C#CCn1c(=O)n(-c2cccc(Cl)c2C)c(=O)c2c3c(sc21)CN(C(C)=O)CC3	SNCA expr inh 4µM
COCCn1ccc2c(C3=CCOCC3)nc(-c3ccc4c(c3)CNC4=O)cc21	KDM5B inh 11µM
COc1ccc(CC2C(=O)N(C)c3ccc(Br)cc32)cc1 (stereo not drawn)	none (no result: HEK293 viab, SNCA expr inh, IP6K1 inhibitor)
Cc1ccc2c(=O)cc(C(=O)Nc3cccc(C(F)(F)F)c3)oc2c1	none (no result: HEK293 viab, SNCA expr inh, IP6K1 inhibitor)
CCCNC(=O)c1cccc(NC(=O)CCc2ccccc2)c1	none (no result: HEK293 viab, SNCA expr inh, IP6K1 inhibitor)
Fc1cc(F)cc(Cc2nc3nccc(-c4ccccc4)n3n2)c1	KDM5B inh 28µM
COc1ccc(CNC(=O)C2CCN(S(=O)(=O)c3cn(C)cn3)CC2)cc1	none
Cc1cccc(-c2cccc(CN3CCC(NC(=O)Nc4ccc(Cl)cc4)CC3)c2)c1	HEK293 viab inconclusive, SNCA expr inh 20µM (no result: KDM5B inh)
O=C(c1ccncc1)N1C[C@@H]2OCC(=O)N(Cc3ccncc3)[C@@H]2C1	KDM5B inh inconclusive
COC(=O)CNC(=O)c1nc(-c2ccc(F)cc2)c2cnccn12	KDM5B inh 40µM
COc1ccc(Cl)cc1-c1ccc2c(c1)C(=O)N1CCN(C(=O)C3CC3)C[C@@H]1C(=O)N2	KDM5B inh inconclusive
CS(=O)c1ccc(-c2nc(-c3ccc(F)cc3)c(-c3ccncc3)[nH]2)cc1 (stereo not drawn)	SNCA expr inh 12µM (no result: KDM5B inh)
Cc1c(-c2cccc(NC(=O)Cc3ccccc3)c2)nc2ncccn12	KDM5B inh inconclusive
CSCCNC(=O)c1nc2sccn2c1Br	none
O=C(O)Cn1ccc2cc(OCc3cccc(-c4ccncc4)c3)cnc21	KDM5B inh inconclusive
CCOC(=O)Cc1csc(NC(=O)C2CC(=O)N(c3n[nH]c4cccc(F)c34)C2)n1 (stereo not drawn)	none
CCn1cc(-c2cc(C(=O)N3CCCCCC3)c3cccc(C)c3n2)cn1	KDM5B inh 32µM, HEK293 viab inconclusive
CCn1ncc(CN(C)C(=O)CC2C(=O)NCCN2C(C)C)c1C (stereo not drawn)	KDM5B inh 32µM
Cn1c(=O)[nH]c(=O)c2c1nc(Cl)n2Cc1ccccc1	none (no result: HEK293 viab, SNCA expr inh, IP6K1 inhibitor)
O=C(NCCc1cccc(F)c1)c1ccc(=O)[nH]c1	none (no result: HEK293 viab, SNCA expr inh, IP6K1 inhibitor)
COc1ccc(-c2nc3c(c(=O)[nH]2)CCN(C(=O)COc2ccc(F)c(F)c2)C3)cc1	KDM5B inh 22µM
CCn1cc2c3c(cccc31)CN(C(=O)c1ccc(OC)c(F)c1)CC2	KDM5B inh 32µM
Cc1cn2nc(C(=O)NCc3ccccc3C(F)(F)F)cc2c(N2CCSCC2)n1	KDM5B inh inconclusive
COc1ccc(OC)c(CN2CCCn3nc(C)c(-c4ccccc4OCc4ccccc4)c32)c1	KDM5B inh 28.2µM, HEK293 viab 3.98µM, SNCA expr inh inconclusive
NC(=O)c1cc2c(nc1N1CCC3(CCCN(CC4CCC4)C3)C1)CCC2 (stereo not drawn)	KDM5B inh 25µM
